Bioassay records from PubChem BioAssay.
SENP8 block-1 = inhibitors of human SENP8 protease. AID 2540. Q96LD8. 330,000 tested, 1.2% active. inhibition, % at 10 µM. purified SENP8, Z-RLRGG-aminoluciferin cleavage, luminescence; in the data active = inhibition above about 50%
Target sequence (Q96LD8 whole entry, looked up): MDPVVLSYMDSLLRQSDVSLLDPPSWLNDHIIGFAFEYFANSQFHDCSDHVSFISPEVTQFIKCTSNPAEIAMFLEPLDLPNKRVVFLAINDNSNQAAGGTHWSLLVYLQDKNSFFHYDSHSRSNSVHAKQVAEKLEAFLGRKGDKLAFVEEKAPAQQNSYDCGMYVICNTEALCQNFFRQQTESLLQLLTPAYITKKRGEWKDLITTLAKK
SENP8 block-2 = inhibitors of human SENP8 protease | Q96LD8 | 360,000 tested, 0.64% active | inhibition, % at 20 µM | recombinant SENP8, Nedd8 substrate fluorescence | AID 602440; in the data active = inhibition mostly above about 40%, no sharp cut-off; inactive = mostly below about 27%
HSP90 refold inh = inhibitors of HSP90 luciferase refolding in rabbit reticulocyte lysate; luciferase refolding luminescence, 3 h; AID 1789; 290,000 tested, 0.91% active; inhibition, % at 5.6 µM;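 active = inhibition above the screen-wide mean plus 3 SD, computed separately per campaign, cut at about 16% in these data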;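 note: 0% = DMSO wells and 100% = 60 µM geldanamycin wells; inhibitors lower the luminescence because luciferase stays unfolded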
SENP6 block = SENP6 protease inhibition; Q9GZR1; Recombinant SENP6 catalytic domain, aminoluciferin luminescence; inhibition, % at 10 µM; 330,000 tested, 1.8% active;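 active = inhibition above about 50% at the single tested dose, limit read from the data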;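 note: plate controls were DMSO wells with enzyme for no effect and DMSO wells lacking enzyme for full effect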
Platelet DG rel = platelet dense granule release activity; human platelet-rich plasma, SFLLRN dense granule ATP release, luminescence; inhibition, %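 (compounds screened at 7.5 µM in platelet-rich plasma)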; 300,000 tested, 0.22% active;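 active = mean replicate score, as percent of positive control, at or above 50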
SENP7 block = SENP7 protease inhibition. inhibition, % at 5 µM. 330,000 tested, 1.5% active. recombinant SENP7, Z-RLRGG-aminoluciferin luminescence, 40 min;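 active = inhibition above about 50% at the single test dose, limit read from the data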;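 note: plate controls were DMSO with enzyme for no effect and no enzyme buffer wells for full effect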
Target sequence (Q9BQF6 706-1050 limits assumed): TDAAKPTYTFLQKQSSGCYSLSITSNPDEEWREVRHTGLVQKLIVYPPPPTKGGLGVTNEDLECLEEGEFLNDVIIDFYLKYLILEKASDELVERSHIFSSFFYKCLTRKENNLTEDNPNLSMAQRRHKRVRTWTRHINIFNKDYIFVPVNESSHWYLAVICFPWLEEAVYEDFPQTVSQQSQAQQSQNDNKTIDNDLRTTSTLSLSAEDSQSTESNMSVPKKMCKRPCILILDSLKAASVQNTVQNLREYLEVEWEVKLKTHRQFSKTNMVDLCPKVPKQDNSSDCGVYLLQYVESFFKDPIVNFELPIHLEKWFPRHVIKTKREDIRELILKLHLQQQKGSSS
SENP8 conf = confirmation of human SENP8 protease inhibitors. shares compounds with SENP7 block. AID 488912. 6,200 tested, 40% active. inhibition, % at 12.5 µM. Recombinant SENP8, Z-RLRGG-aminoluciferin luminescence, 60 min;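 active = mean inhibition across replicates above about 50%, limit read from the data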
SENP6 conf = human SENP6 inhibition, confirmed. shares compounds with SENP7 block. 6,200 tested, 58% active. recombinant SENP6, Z-RLRGG-aminoluciferin luminescence. inhibition, % at 12.5 µM
SENP7 confirm = confirmation of human SENP7 protease inhibitors; shares compounds with SENP7 block; recombinant SENP7, Z-RLRGG-aminoluciferin luminescence, 40 min; inhibition, % at 12.5 µM; 6,200 tested, 69% active; AID 488917
Casp3 SENP sel = inhibits human caspase-3 in SENP selectivity test | inhibition, % at 12.5 µM | 6,200 tested, 60% active | purified caspase-3, Z-DEVD-aminoluciferin luminescence, 60 min | shares compounds with SENP7 block;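 active = mean inhibition above about 50%, limit read from the data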;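 note: plate controls were enzyme with DMSO for no effect and wells without caspase-3 for full effect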
SENP luc ctr = counter-screen for SENP inhibitors: luminescence interference. 6,200 tested, 39% active. AID 488919. inhibition, % at 12.5 µM. Pre-incubated SENP8/Z-RLRGG-aminoluciferin, luciferase luminescence interference. shares compounds with SENP7 block;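 active = mean inhibition above about 50% when retested at one dose, limit read from the data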;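 note: plate controls were DMSO wells with completed reaction for no effect and substrate without enzyme for full effect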
* hit, by the source's call. Only some compounds are listed: those with a hit (about 2.8% of all), similar ones and a draw of the others.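 Rule for the calls, unless noted: active = mean inhibition above about 50% in the one-dose retest (limit read from the data); inactive = the rest.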

How did CC(=O)Nc1ccc(C(=O)Nc2ccc3c(c2)OCO3)cc1 do in these assays?
SENP8 block-1: -6; SENP8 block-2: 1; HSP90 refold inh: -4; SENP6 block: -7; Platelet DG rel: -1; SENP7 block: 7

What do the screens show for `COC(=O)c1nn(-c2ccc(-c3ccccc3)cc2)cc1O`?
SENP8 block-1: 93*; SENP8 block-2: -492; HSP90 refold inh: 13; SENP6 block: 97*; Platelet DG rel: 64*; SENP7 block: 97*; SENP8 conf: 92*; SENP6 conf: 98*; SENP7 confirm: 102*; Casp3 SENP sel: 95*; SENP luc ctr: 88*

What do the screens show for `CN(Cc1ccc(C(C)(C)C)cc1)C(=O)c1ccc2c(c1)OCO2`?
SENP8 block-1: -3; SENP8 block-2: 9; SENP6 block: -12; SENP7 block: 5

Results for CCOC(=O)c1cnc2c(C)cc(Cl)cc2c1N1CCN(C)CC1 ?
SENP8 block-1: -5; SENP8 block-2: 9; HSP90 refold inh: 1; SENP6 block: 5; Platelet DG rel: 5; SENP7 block: 1

Results for O=C1C=C(Nc2ccccc2)C(=O)c2ccccc21 ?
SENP8 block-1: 80*; SENP8 block-2: 25; HSP90 refold inh: 3; SENP6 block: 90*; Platelet DG rel: 1; SENP7 block: 82*; SENP8 conf: 26; SENP6 conf: 29; SENP7 confirm: 47; Casp3 SENP sel: 47; SENP luc ctr: 14

Results for Cc1c(O)ccc(C(=O)CN2CCN(Cc3ccccc3)CC2)c1O ?
SENP8 block-1: -1; SENP8 block-2: -14; HSP90 refold inh: -2; SENP6 block: -21; Platelet DG rel: 1; SENP7 block: 59*; SENP8 conf: -12; SENP6 conf: -1; SENP7 confirm: -9; Casp3 SENP sel: -4; SENP luc ctr: -3

How did COc1ccc(NC(=O)c2cccc(OC(F)F)c2)cc1Cl do in these assays?
SENP8 block-1: 64*; SENP8 block-2: 12; HSP90 refold inh: 2; SENP6 block: 76*; Platelet DG rel: 11; SENP7 block: 80*; SENP8 conf: 9; SENP6 conf: 76*; SENP7 confirm: 94*; Casp3 SENP sel: 60*; SENP luc ctr: 68*

Results for NC(=O)c1c(NC(=O)c2ccccc2F)sc2c1CCCC2 ?
SENP8 block-1: 19; SENP8 block-2: -160; HSP90 refold inh: -1; SENP6 block: 56*; Platelet DG rel: -7; SENP7 block: 20; SENP8 conf: -7; SENP6 conf: 26; SENP7 confirm: 2; Casp3 SENP sel: 4; SENP luc ctr: -4

How did Cc1[nH]nc(SCC(=O)N2CCCCC2)c1[N+](=O)[O-] do in these assays?
SENP8 block-1: -2; SENP8 block-2: 2; HSP90 refold inh: 9; SENP6 block: 1; Platelet DG rel: 0; SENP7 block: -1

Results for CC(C)n1nnnc1SCC(=O)N1N=C(c2cccs2)CC1c1cccs1 (stereo not given) ?
SENP8 block-1: 2; SENP8 block-2: -387; SENP6 block: 6; SENP7 block: 4

Results for COCCCNC(=O)CN(c1cc(Cl)ccc1OC)S(=O)(=O)c1ccc(C)c([N+](=O)[O-])c1 ?
SENP8 block-1: -10; SENP8 block-2: 17; HSP90 refold inh: -2; SENP6 block: 73*; Platelet DG rel: -3; SENP7 block: -6; SENP8 conf: 6; SENP6 conf: 3; SENP7 confirm: -10; Casp3 SENP sel: -5; SENP luc ctr: -2

What do the screens show for `COc1ccc(S(=O)(=O)N(CC(=O)N2CCCCCC2)c2ccccc2OC)cc1`?
SENP8 block-1: -3; SENP8 block-2: 9; HSP90 refold inh: -5; SENP6 block: 8; Platelet DG rel: 0; SENP7 block: -2

How did Cn1nnnc1SCC(=O)Nc1nc2c(F)c(F)c(F)cc2s1 do in these assays?
SENP8 block-1: -24; SENP8 block-2: -2; SENP6 block: -4; SENP7 block: -8

Results for O=c1oc2c(O)cccc2cc1-c1nc2ccccc2[nH]1 ?
SENP8 block-1: 1; SENP8 block-2: -287; HSP90 refold inh: 11; SENP6 block: 93*; Platelet DG rel: 48; SENP7 block: 96*; SENP8 conf: 31; SENP6 conf: 85*; SENP7 confirm: 36; Casp3 SENP sel: 39; SENP luc ctr: 14

Results for Cc1ccc(COn2c(-c3ccc(Cl)cc3)nc3ccc([N+](=O)[O-])cc32)cc1 ?
SENP8 block-1: 42; SENP8 block-2: 22; HSP90 refold inh: -1; SENP6 block: 67*; Platelet DG rel: -14; SENP7 block: 56*; SENP8 conf: 11; SENP6 conf: 17; SENP7 confirm: 49; Casp3 SENP sel: 22; SENP luc ctr: 24

Results for Fc1ccc(-n2nnc(-c3cccnc3)n2)cc1 ?
SENP8 block-1: -6; SENP8 block-2: 15; HSP90 refold inh: 9; SENP6 block: 22; Platelet DG rel: -1; SENP7 block: 21

How did COc1cc2nc(Nc3ccc(F)cc3)nc(N)c2cc1OC do in these assays?
SENP8 block-1: 51*; SENP8 block-2: -321; HSP90 refold inh: 1; SENP6 block: 63*; Platelet DG rel: 12; SENP7 block: 67*; SENP8 conf: 66*; SENP6 conf: 63*; SENP7 confirm: 90*; Casp3 SENP sel: 61*; SENP luc ctr: 70*

What do the screens show for `O=C1CC2C(CCC23OCCO3)c2ccc3ccccc3c21` (stereo not given)?
SENP8 block-2: 14

Results for Cc1nnc(NC(=O)c2ccc3c(c2)OCO3)s1 ?
SENP8 block-1: 8; SENP8 block-2: -5; HSP90 refold inh: 0; SENP6 block: 12; Platelet DG rel: 5; SENP7 block: 15

How did Cc1ccnc(NC(=O)COc2ccc3c(c2)CCC3)c1 do in these assays?
SENP8 block-1: 94*; SENP8 block-2: 7; SENP6 block: 82*; Platelet DG rel: -1; SENP7 block: 94*; SENP8 conf: 87*; SENP6 conf: 86*; SENP7 confirm: 98*; Casp3 SENP sel: 91*; SENP luc ctr: 84*
